These results are taken from PubChem BioAssay (EPA / NIEHS).

Records with an inconclusive call do not appear. Calls of active or inactive are those of the source. The calls were made as follows, unless noted: active = hit-call score of the fitted dose curve at least 0.9, where 1 is the maximum; inactive = score below 0.9.

A short description of experiment [1]: ACEA_ER_80hr: ACEA Biosciences xCELLigence Real-Time Cell Analysis on Estrogen Receptor Agonism for Proliferation (AID 2282667; active = hit-call score of the fitted dose curve at least 0.9, where 1 is the maximum). The conditions noted are these: T47D proliferation, impedance (xCELLigence), 80 h. The essentials:
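Real-time electrical impedance tracked growth of the human breast line T47D, with the 80 h post-dosing value used. Dosing spanned eight 1:4 steps down from a 100 uM final top concentration, run in duplicate.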

The nature of experiment [2]: ATG_CRE_CIS: Attagene CIS-FACTORIAL HepG2 Assay for human cAMP Responsive Element (CRE) binding protein 3 (AID 2282926). The conditions noted are these: HepG2 CRE cis-reporter, Attagene multiplexed mRNA; actives raise or lower the signal. The essentials: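 Assay format: transient reporter transfection of HepG2, 24 h treatment, total RNA isolation with DNase I step. Reporter abundance read by fluorescence after PCR and capillary separation; DMSO-normalised gain or loss fitting.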

The target in experiment [3] is CCAAT/enhancer-binding protein beta (Homo sapiens) (UniProt P17676). The experiment can be described thus: ATG_C_EBP_CIS: Attagene CIS-FACTORIAL HepG2 Assay for human CCAAT/Enhancer Binding Protein (C/EBP) beta (AID 2282927). Conditions: HepG2 Attagene cis-factorial transcription factor reporter; actives raise or lower the signal. In a few lines:
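HepG2 transiently transfected with multiplexed reporter units under cis-regulatory promoters reporting endogenous C/EBPb activity. After 24 h exposure, reporter mRNA assayed by RT-PCR, fluorescent labelling, HpaI digestion and capillary electrophoresis; bidirectional fitting versus DMSO.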

Experiment [4] is described as follows: ATG_CMV_CIS: Attagene CIS-FACTORIAL HepG2 Assay for human CMV (Internal Marker) (AID 2282928).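 Also: endpoint acts as a background internal control marker rather than a target.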 The conditions noted are these: HepG2 CMV promoter reporter, transcription factor profiling; actives raise or lower the signal. In a few lines: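 Reporter transcripts from transfected HepG2 cells are isolated after 24 h of chemical dosing, reverse-transcribed and amplified. Fragments labeled with 6-FAM are cut with HpaI and quantified by capillary electrophoresis; DMSO defines baseline.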

Experiment [5] concerns the target Aryl hydrocarbon receptor (Homo sapiens) (UniProt P35869). In words: ATG_Ahr_CIS: Attagene CIS-FACTORIAL HepG2 Assay for human Aryl Hydrocarbon Receptor (Ahr) (AID 2282930). Conditions: HepG2 AhR cis-factorial reporter transcription; actives raise or lower the signal. In a few lines:
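HepG2 cells transiently transfected with cis-element-driven multiplexed reporter units; endogenous AhR activity read as reporter mRNA 24 h after dosing, via RT-PCR, 6-FAM labelling, HpaI digestion and capillary electrophoresis. Bidirectional fit relative to DMSO.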

Experiment [6] is described as follows: ATG_AP_1_CIS: Attagene CIS-FACTORIAL HepG2 Assay for human Activator Protein 1 (AP-1) (AID 2282931). The conditions noted are these: HepG2 Attagene cis-factorial AP-1 reporter mRNA; actives raise or lower the signal. In a few lines:
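Transient MRTU transfection of HepG2 → 24 h chemical treatment → RNA isolation, RT-PCR, 6-FAM labelling, HpaI digest → capillary electrophoresis. Fit: bidirectional, DMSO negative control.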

Experiment [7] can be described thus: ATG_AP_2_CIS: Attagene CIS-FACTORIAL HepG2 Assay for human Activator Protein 2 (AP-2) (AID 2282932). Conditions: HepG2 AP-2 cis-reporter, Attagene transcription factor profiling; actives raise or lower the signal. In a few lines: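 Read-out: fluorescent reporter mRNA via RT-PCR and capillary electrophoresis, 24 h post-dose in transiently transfected HepG2. Endogenous factors drive cis-promoter reporters; gain or loss of signal fitted bidirectionally against DMSO.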

The nature of experiment [8]: ATG_BRE_CIS: Attagene CIS-FACTORIAL HepG2 Assay for human Bone Morphogenetic Protein (BMP) Response Element (BRE) (AID 2282933). The conditions noted are these: HepG2 BMP response element reporter, Attagene transcription factor profiling; actives raise or lower the signal. In a few lines:
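Endogenous transcription factor activity read in transiently transfected HepG2 cells after 24 h chemical exposure. Bidirectional curve fitting against DMSO; readout is reporter transcript level by RT-PCR with capillary electrophoresis of labelled products.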

For experiment [9], the target named is Retinoic acid receptor alpha (Homo sapiens) (UniProt P10276). In words: ATG_DR5_RAR_CIS: Attagene CIS-FACTORIAL HepG2 Assay for human Retinoic Acid Receptor Alpha (RARE), DR5 submotif (AID 2282934). Conditions: HepG2 Attagene cis-factorial RARE DR5 reporter, mRNA; actives raise or lower the signal. The essentials:
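HepG2 cells transiently transfected with multiplexed reporter units; DR5 cis-element drives reporter through endogenous transcription factors. After 24 h dosing, reporter mRNA quantified by RT-PCR, fluorescent labeling, HpaI digestion and capillary electrophoresis; bidirectional fitting versus DMSO.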

For experiment [10], the target named is Transcription factor E2F1 (Homo sapiens) (UniProt Q01094). The experiment can be described thus: ATG_E2F_CIS: Attagene CIS-FACTORIAL HepG2 Assay for human E2F Transcription Factor 1 (AID 2282935). The conditions noted are these: HepG2 Attagene cis-reporter, E2F reporter RNA transcripts; actives raise or lower the signal. In a few lines: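 Transient MRTU transfection of HepG2; 24 h compound exposure; RNA → oligo(dT) RT → PCR → FAM label → HpaI cut → CE fluorescence. Gain/loss of signal fit against DMSO.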
Chain of Transcription factor E2F1 (Homo sapiens) (Q01094 whole entry, looked up): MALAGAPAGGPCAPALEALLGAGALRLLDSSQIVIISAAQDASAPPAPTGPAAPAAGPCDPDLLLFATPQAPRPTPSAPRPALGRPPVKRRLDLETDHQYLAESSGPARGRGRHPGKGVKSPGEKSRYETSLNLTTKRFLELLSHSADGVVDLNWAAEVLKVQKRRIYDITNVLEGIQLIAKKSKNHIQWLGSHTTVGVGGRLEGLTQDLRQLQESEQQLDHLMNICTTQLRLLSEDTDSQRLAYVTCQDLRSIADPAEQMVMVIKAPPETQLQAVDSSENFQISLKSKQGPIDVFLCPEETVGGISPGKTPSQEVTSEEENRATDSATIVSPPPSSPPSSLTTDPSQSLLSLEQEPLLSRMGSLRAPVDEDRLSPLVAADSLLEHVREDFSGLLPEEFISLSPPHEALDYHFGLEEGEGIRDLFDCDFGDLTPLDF

Experiment [11] in a line: ATG_E_Box_CIS: Attagene CIS-FACTORIAL HepG2 Assay for human Enhancer Box (E-box) (AID 2282936). Conditions: HepG2 E-box cis-reporter transcription, actives raise or lower the signal. The essentials:
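Transiently transfected HepG2, endogenous TF-driven reporters, 24 h dosing. Readout: RT-PCR plus capillary electrophoresis of fluorescent reporter fragments. Gain or loss of signal fitted bidirectionally against DMSO baseline.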

Experiment [12] can be described thus: ATG_M_61_CIS: Attagene CIS-FACTORIAL HepG2 Assay for M61 Transcription Factor (Internal Marker) (AID 2282937). The conditions noted are these: HepG2 Attagene CIS-FACTORIAL M61 internal marker reporter; actives raise or lower the signal. The essentials:
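Human liver HepG2, transient MRTU transfection (cis promoter elements), 24 h compound. Total RNA → oligo(dT) RT → PCR → FAM label → HpaI → CE. Internal background marker; bidirectional fitting, DMSO = baseline.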

Experiment [13] is described as follows: ATG_EGR_CIS: Attagene CIS-FACTORIAL HepG2 Assay for human Early Growth Response 1 (EGR1) (AID 2282938). Conditions: HepG2 Attagene CIS-FACTORIAL EGR reporter mRNA; actives raise or lower the signal. In a few lines: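 Transient transfection of human HepG2 with multiple cis-regulated reporter units, chemical exposure 24 h, total RNA isolated. Reverse transcription, PCR, fluorescent labelling and capillary electrophoresis quantify reporter transcripts; activity fitted bidirectionally against DMSO.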

The nature of experiment [14]: ATG_M_19_CIS: Attagene CIS-FACTORIAL HepG2 Assay for M19 Transcription Factor (Internal Marker) (AID 2282939). Conditions: HepG2 Attagene CIS-FACTORIAL M19 internal marker reporter; actives raise or lower the signal. The essentials:
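Internal marker readout, fitted in both directions against DMSO, from HepG2 cells carrying transfected cis-element reporter constructs; RT-PCR and capillary electrophoresis of reporter mRNA after 24 h exposure.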

A short description of experiment [15]: ATG_ERE_CIS: Attagene CIS-FACTORIAL HepG2 Assay for Estrogen Response Element (ERE) (AID 2282940). The conditions noted are these: HepG2 ERE cis-reporter, Attagene RNA transcript; actives raise or lower the signal. The essentials: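 After 24 h compound treatment, RNA from transfected HepG2 cells was reverse-transcribed, reporter cDNA PCR-amplified, FAM-labelled, HpaI-cut and resolved by capillary electrophoresis. ERE-driven cis reporter transcripts reflect endogenous factors; gain or loss scored against DMSO.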

Experiment [16] in a line: ATG_Ets_CIS: Attagene CIS-FACTORIAL HepG2 Assay for human Erythroblast Transformation Specific (ETS) (AID 2282941). Conditions: HepG2 ETS cis-reporter transcription, actives raise or lower the signal. In a few lines: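 Bidirectional fit versus DMSO of reporter mRNA signal, detected by RT-PCR and capillary electrophoresis in HepG2 cells transiently transfected with cis-element reporters and dosed 24 h.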

The target in experiment [17] is Hepatocyte nuclear factor 3-beta (Homo sapiens) (UniProt Q9Y261). In words: ATG_FoxA2_CIS: Attagene CIS-FACTORIAL HepG2 Assay for human Forkhead box A2 (FOXA2) (AID 2282942). Conditions: HepG2 cis-reporter transcription factor activity, 24 h; actives raise or lower the signal. In a few lines: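 Transient MRTU transfection of HepG2 liver cells; 24 h treatment; total RNA → oligo(dT) RT → PCR → FAM primer extension → HpaI cut → CE. Bidirectional fit vs DMSO.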
Chain of Hepatocyte nuclear factor 3-beta (Homo sapiens) (Q9Y261 whole entry, looked up): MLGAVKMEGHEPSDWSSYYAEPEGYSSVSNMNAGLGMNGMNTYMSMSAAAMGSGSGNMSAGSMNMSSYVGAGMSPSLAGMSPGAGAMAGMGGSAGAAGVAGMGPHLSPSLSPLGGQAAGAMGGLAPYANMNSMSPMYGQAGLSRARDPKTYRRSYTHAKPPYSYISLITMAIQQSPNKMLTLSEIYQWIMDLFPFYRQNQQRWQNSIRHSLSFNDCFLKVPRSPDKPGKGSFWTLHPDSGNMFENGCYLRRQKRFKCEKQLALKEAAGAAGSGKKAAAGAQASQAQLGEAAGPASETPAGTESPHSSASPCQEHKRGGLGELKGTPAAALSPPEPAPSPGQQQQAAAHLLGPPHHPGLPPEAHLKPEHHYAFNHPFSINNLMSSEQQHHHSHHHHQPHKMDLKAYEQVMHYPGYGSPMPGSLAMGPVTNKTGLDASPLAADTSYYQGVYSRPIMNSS

Experiment [18] in a line: ATG_FoxO_CIS: Attagene CIS-FACTORIAL HepG2 Assay for human Forkhead box O (FoxO) (AID 2282943). Conditions: HepG2 Attagene cis-reporter, FoxO element, mRNA; actives raise or lower the signal. The essentials: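 HepG2 cells transiently transfected with cis-element-driven reporter units report endogenous FoxO activity. After 24 h chemical exposure, reporter mRNA quantified by RT-PCR, fluorescent labeling, HpaI digestion and capillary electrophoresis; bidirectional fit versus DMSO.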

Experiment [19] is described as follows: ATG_GATA_CIS: Attagene CIS-FACTORIAL HepG2 Assay for human GATA Binding Protein (AID 2282944). The conditions noted are these: HepG2 GATA cis-element reporter, Attagene multiplex mRNA; actives raise or lower the signal. The essentials: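 Reporter transcripts from a GATA cis-regulated unit, among multiplexed reporters in transfected HepG2 cells, were measured by RT-PCR with capillary electrophoresis after 24 h dosing. Induction or loss scored relative to DMSO.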

Experiment [20] in a line: ATG_DR4_LXR_CIS: Attagene CIS-FACTORIAL HepG2 Assay for human Liver X Receptor (LXR), DR4 submotif (AID 2282929). The conditions noted are these: HepG2 Attagene DR4 cis-reporter, mRNA transcription; actives raise or lower the signal. In a few lines:
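HepG2, transient MRTU transfection, cis-element (DR4) promoter; 24 h compound exposure; total RNA → oligo(dT) RT → PCR → 6-FAM primer extension → HpaI cut → CE. Gain/loss vs DMSO, bidirectional fit.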

Chain of Retinoic acid receptor alpha (Homo sapiens) (P10276 whole entry, looked up): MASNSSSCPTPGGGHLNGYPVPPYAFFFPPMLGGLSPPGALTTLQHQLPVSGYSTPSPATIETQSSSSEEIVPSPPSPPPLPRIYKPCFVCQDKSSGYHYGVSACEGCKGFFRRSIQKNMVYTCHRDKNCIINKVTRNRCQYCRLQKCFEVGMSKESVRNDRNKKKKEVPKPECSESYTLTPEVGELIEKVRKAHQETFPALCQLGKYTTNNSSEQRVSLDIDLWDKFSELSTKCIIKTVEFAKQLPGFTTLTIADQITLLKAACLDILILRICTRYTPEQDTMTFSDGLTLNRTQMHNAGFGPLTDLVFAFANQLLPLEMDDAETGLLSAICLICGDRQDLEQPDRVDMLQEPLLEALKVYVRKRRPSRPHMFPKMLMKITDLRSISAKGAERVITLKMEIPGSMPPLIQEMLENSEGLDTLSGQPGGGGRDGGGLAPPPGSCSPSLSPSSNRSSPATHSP
Chain of Aryl hydrocarbon receptor (Homo sapiens) (P35869 whole entry, looked up): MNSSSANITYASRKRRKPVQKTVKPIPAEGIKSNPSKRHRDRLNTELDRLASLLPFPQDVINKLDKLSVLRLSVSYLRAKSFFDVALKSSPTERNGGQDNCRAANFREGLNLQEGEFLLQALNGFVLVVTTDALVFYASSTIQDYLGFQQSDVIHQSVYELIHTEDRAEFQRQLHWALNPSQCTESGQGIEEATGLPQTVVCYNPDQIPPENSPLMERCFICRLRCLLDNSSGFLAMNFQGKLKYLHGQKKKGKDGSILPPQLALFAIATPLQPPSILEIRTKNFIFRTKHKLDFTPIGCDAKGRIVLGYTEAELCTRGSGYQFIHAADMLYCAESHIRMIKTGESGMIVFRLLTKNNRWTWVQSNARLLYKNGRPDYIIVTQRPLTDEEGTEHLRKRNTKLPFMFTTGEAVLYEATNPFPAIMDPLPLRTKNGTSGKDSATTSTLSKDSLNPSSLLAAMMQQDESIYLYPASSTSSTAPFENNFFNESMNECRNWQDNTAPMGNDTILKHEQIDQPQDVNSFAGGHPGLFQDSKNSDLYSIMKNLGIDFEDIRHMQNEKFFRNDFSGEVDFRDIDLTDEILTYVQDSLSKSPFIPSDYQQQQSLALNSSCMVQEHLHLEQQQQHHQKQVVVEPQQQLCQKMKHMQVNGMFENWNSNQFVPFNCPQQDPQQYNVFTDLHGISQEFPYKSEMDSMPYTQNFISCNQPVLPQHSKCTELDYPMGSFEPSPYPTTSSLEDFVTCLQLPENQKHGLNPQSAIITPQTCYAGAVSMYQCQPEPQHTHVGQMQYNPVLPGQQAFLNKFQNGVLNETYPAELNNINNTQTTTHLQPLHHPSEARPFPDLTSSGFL
Chain of CCAAT/enhancer-binding protein beta (Homo sapiens) (P17676 whole entry, looked up): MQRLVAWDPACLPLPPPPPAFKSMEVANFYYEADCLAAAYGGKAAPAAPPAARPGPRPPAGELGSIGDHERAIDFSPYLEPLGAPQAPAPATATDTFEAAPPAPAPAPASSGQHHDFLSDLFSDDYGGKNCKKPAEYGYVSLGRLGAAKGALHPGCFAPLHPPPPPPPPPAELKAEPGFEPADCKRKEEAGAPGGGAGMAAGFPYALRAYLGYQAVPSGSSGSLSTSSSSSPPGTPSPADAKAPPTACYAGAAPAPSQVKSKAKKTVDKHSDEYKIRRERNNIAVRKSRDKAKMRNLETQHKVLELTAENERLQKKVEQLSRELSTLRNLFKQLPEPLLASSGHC

Regarding `O=S(=O)(O)c1ccc(Cl)cc1`, the outcome in [1], in experiment [2], in [3], in experiment [4], in [5] and in experiment [6] was inactive. Also, the compound was classed as inactive in [7], in [8], in experiment [9], in experiment [10], in [11] and in experiment [12]. In addition, the call in experiment [13], in [14], in [15], in [16], in experiment [17] and in experiment [18] was inactive. Also, the compound was called inactive in experiment [19].
As for `CCCCCCCC/C=C\CCCCCCCC(=O)N(C)CC(=O)O`, the call in experiment [1], in experiment [2], in [3], in [5], in experiment [6] and in [7] was inactive. Also, the outcome in experiment [8], in [9], in experiment [10], in experiment [11], in experiment [12] and in experiment [13] was inactive. Also, the call in experiment [14], in [15], in [16], in experiment [17], in experiment [18] and in experiment [19] was inactive.
In the case of `CCOC(C=C(C)CCC=C(C)C)OCC`, the outcome in [1], in experiment [2], in experiment [3], in experiment [5], in [6] and in experiment [7] was inactive. Also, the outcome in experiment [8], in [9], in experiment [10], in [11], in experiment [12] and in [13] was inactive. The outcome in experiment [14], in experiment [15], in [16], in experiment [17], in experiment [18] and in experiment [19] was inactive.
Consider `COC(F)(C(F)F)C(F)(F)F` (stereo not given), for which the outcome in [1], in [2], in [3], in [5], in experiment [6] and in [7] was inactive. Also, the compound was called inactive in [8], in experiment [9], in [10], in [11], in experiment [12] and in experiment [13]. For the same compound, the call in experiment [14], in experiment [15], in experiment [16], in [17], in experiment [18] and in experiment [19] was inactive.
With `COCCC(=O)OC`, the result in experiment [1], in [2], in experiment [3], in [20], in [5] and in [6] was inactive. For the same compound, the call in experiment [7], in experiment [8], in [9], in experiment [10], in experiment [11] and in [12] was inactive. Moreover, the result in experiment [13], in experiment [14], in experiment [15], in [16], in experiment [17] and in [18] was inactive. Further, in [19], the result was inactive.
Consider `C=CC(=O)OCCC(F)(F)C(F)(F)C(F)(F)C(F)(F)F`, for which the AC50 is 17.1 µM (active) in experiment [1], 94 µM (active) in experiment [20], 213 µM (active) in experiment [6] and 101 µM (active) in experiment [8]. Moreover, the compound was classed as inactive in experiment [2], in experiment [3], in [5], in experiment [7], in experiment [9] and in experiment [10]. Besides, the result in experiment [11], in experiment [12], in [13], in [14], in experiment [15] and in experiment [16] was inactive. For the same compound, the outcome in experiment [17], in experiment [18] and in [19] was inactive.
On to `CCN=c1cc2oc3cc(NCC)c(C)cc3c(-c3ccccc3C(=O)OCC)c-2cc1C`, for which the AC50 in experiment [1] was 0.0353 µM (active); in experiment [2] it was 11.1 µM (active); in [6], 2.75 µM (active); in experiment [7] it was 11.1 µM (active); in experiment [11], 11.1 µM (active); in experiment [13], 11.1 µM (active). Besides, the outcome in experiment [3], in experiment [4], in experiment [5], in experiment [8], in [9] and in experiment [10] was inactive. Besides, the outcome in [12], in [14], in [15], in [16], in experiment [17] and in experiment [18] was inactive. For the same compound, in experiment [19], the call was inactive.

The term AC50 denotes the concentration giving half of the maximal activity seen.
